Hits are enriched below; roughly 3% of the tested compounds scored in any of these assays.
CF NFkB inh: cystic fibrosis NF-kB activation inhibition; inhibition, % at 5 µM; KKLEB NF-kB-GFP reporter, PAF-induced, GFP fluorescence overnight; AID 588850; 0.86% of 360,000 active;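 active means at least 50% inhibition at 5 µM, scaled per plate between neutral and stimulator controls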;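 further: PAF is a Pseudomonas aeruginosa culture filtrate used as stimulus; plate controls were PAF-stimulated DMSO wells for no effect and unstimulated DMSO wells for full effect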
ABHD5 PLIN5 PPI: inhibitors of human ABHD5-perilipin-5 interaction. Split G. princeps luciferase complementation, luminescence, 4 h. AID 602281. inhibition, % at 4 µM. 0.78% of 360,000 active. Q00G26+Q8WTS1;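 active means inhibition above the mean inhibition across every tested compound plus 3 SD, cut at about 22% in these data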;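 further: 0% = DMSO only wells and the 100% control is not disclosed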
KKLEB cytotox: reduces viability of KKLEB cystic fibrosis airway cells. KKLEB CF airway cells viability, ATPlite luminescence, overnight; active compounds read low; cells stimulated with P. aeruginosa culture filtrate. activity change (cytotoxicity), % at 5 µM. 0.36% of 360,000 active. AID 602141;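 active means corrected activity change at or below -50% at 5 µM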
Peg3 prom inh: reduces Peg3 promoter-driven luciferase expression in HeLa | HeLa PEG-Prom luciferase reporter, luminescence, overnight | inhibition, % at 20 µM | 1.7% of 360,000 active | AID 588405;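 active means inhibition of at least 50% at 20 µM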
HIF-2a inh: inhibitors of HIF-2a | 786-0 RCC cells HIF-2a reporter, luciferase luminescence, overnight | inhibition, % at 18.8 µM | 0.72% of 360,000 active | AID 624352;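 active means inhibition of the luminescence signal of 40% or more relative to plate controls, in a single-dose primary screen at 18.75 µM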
MITF TRPM1 inh: reduces MITF-dependent TRPM1 promoter luciferase signal; SK-MEL-5 TRPM1 promoter luciferase, 24 h; inhibition, % at 12.5 µM; 0.83% of 330,000 active; AID 488899;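 active means mean inhibition across replicates of 60% or more, whatever share of single replicates reaches that level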
CF NFkB conf: CF NF-kB inhibition confirmation, single concentration | shares compounds with CF NFkB inh | inhibition, % at 5 µM | AID 602472 | KKLEB CF airway cells, PAF-induced NF-kB-GFP fluorescence, overnight | 64% of 1,300 active; in the data active means inhibition above about 40%;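 further: stimulus PAF is a Pseudomonas aeruginosa filtrate and not platelet activating factor; plate controls were DMSO wells with stimulus for no effect and unstimulated DMSO wells for full effect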
* = called active by the depositor; / = not tested or not shown.

SMILES	CF NFkB inh	ABHD5 PLIN5 PPI	KKLEB cytotox	Peg3 prom inh	HIF-2a inh	MITF TRPM1 inh	CF NFkB conf
CCOc1cccc2sc(N(CCN(C)C)C(=O)/C=C/c3cccs3)nc12	44	21	-24	38	3	12	/
COc1cc2cncc(Cc3ccc(Cl)cc3)c2cc1OC	72*	1	-14	6	9	-27	87*
O=c1cc(-c2ccccc2Cl)oc2c([N+](=O)[O-])c(O)cc(O)c12	94*	0	14	98*	-11	10	110*
O=C(NC1CCCCC1)C(C1CC1)n1c(=O)c(-c2ccccc2)nc2ccccc21 (stereo not given)	/	-5	/	/	20	/	/
C=CC[C@@H](CC(=O)N(CCO)Cc1ccccc1)C(=O)NC[C@H](OC(=O)[C@@H](CC=C)Cc1ccc(F)cc1)c1ccccc1	73*	5	-4	71*	-12	9	92*
NC(=O)c1c(NC(=O)CSc2nnc(Cc3ccccc3)n2Cc2ccco2)sc2c1CCC2	19	-5	-21	36	-15	6	/
CC1(C)CC(=O)C2=C(C1)N(CCN1CCOCC1)C1=C(C(=O)CC(C)(C)C1)C2c1ccc(Cl)cc1	57*	-1	0	-4	24	-7	3
COc1cc2c(c(OC)c1OC)-c1ccc(SC)c(=O)cc1C(NC(=O)C(F)(F)F)CC2 (stereo not given)	56*	3	-17	-33	16	52	84*
O=C(COC(=O)c1ccc2[nH]c3c(c2c1)CCCC3)Nc1ccccc1Cl	56*	-2	-38	19	-12	-15	54*
CCOCC(=O)NC1CCc2cc(OC(=O)COCC)c(OC)c(OC)c2-c2ccc(SC)c(=O)cc21 (stereo not given)	52*	7	-28	-16	30	56	83*
COc1cc(NC(=O)CCCl)cc(-n2cnnn2)c1	-18	3	11	-1	15	-4	/
O=C(CN1CCN(S(=O)(=O)c2ccc(Br)cc2)CC1)N/N=C/c1cc([N+](=O)[O-])ccc1Cl	-7	-1	-6	9	11	16	/
O=C(N/N=C/c1ccccc1)c1[nH]c2ccc(Br)cc2c1-c1ccccc1	61*	-9	-34	-1	31	74*	85*
O=Cc1ccc(OCc2cccc(C(F)(F)F)c2)cc1O	18	-2	8	0	-107	1	/
COc1ccc(NC(=O)c2ccc([N+](=O)[O-])o2)cc1	51*	2	-11	43	-4	28	34
O=[N+]([O-])c1cccc(-c2ccc(/C=N/Nc3nc(N4CCCCC4)nc(N4CCCCC4)n3)o2)c1	55*	0	-17	69*	30	-2	39
COc1ccc(OC)c(S(=O)(=O)NCC(c2ccco2)S(=O)(=O)c2ccccc2)c1 (stereo not given)	50*	4	12	4	2	12	24
CCOC(=O)C1=C(CC)Nc2ccccc2N=C1NC(=O)Nc1ccc(Cl)c(Cl)c1	56*	-4	-25	-16	-72	-2	101*
CC(=O)c1sc(NC(=O)CCS(=O)(=O)c2ccc(Cl)cc2)nc1C	56*	0	4	35	-8	-11	40*
O=C(O)c1nn(Cc2ncc(-c3cccc(Cl)c3)o2)c(=O)c2ccccc12	2	-4	-16	-6	-9	4	/
O=C(C=Cc1ccc(Cl)s1)c1ccc(Cl)s1	10	21	-4	-11	-43	-21	/
COC(=O)C1=C(C)N(Cc2ccccc2)C(=NCc2cc(OC)c(OC)c(OC)c2)N[C@H]1c1ccccc1	/	/	/	/	/	-1	/
CC(/C=C/c1ccccc1)=N\NC(=O)c1ccc2c(c1)OCCO2	6	-5	3	-34	-40	-4	/
CC(C)C[C@H]1CN(CCCC[C@H]2CNC(=O)C(=O)N2CCc2ccccc2)C(=O)C(=O)N1CCc1ccccc1	/	-1	/	/	-5	/	/
COc1ccc(S(=O)(=O)N(C(C)=O)c2ccc(OC(C)=O)c3ccccc23)cc1[N+](=O)[O-]	79*	10	-17	17	14	71*	102*
SMILES	CF NFkB inh	ABHD5 PLIN5 PPI	KKLEB cytotox	Peg3 prom inh	HIF-2a inh	MITF TRPM1 inh	CF NFkB conf
O=C(c1[nH]c(C(F)(F)F)nc1-c1ccccc1)N1CCN(c2c(Cl)cncc2Cl)CC1	64*	9	-8	12	-1	/	57*
Nc1ncnc(NCc2ccc(F)cc2)c1[N+](=O)[O-]	64*	2	-24	-6	8	1	64*
O=c1c(-c2c(O)cc(O)c3c2O[C@H](c2ccc(O)cc2)CC3)c(-c2ccc(O)cc2)oc2cc(O)cc(O)c12	75*	10	0	47	2	-15	101*
O=S(=O)(Nc1cc(C(F)(F)F)ccc1N1CCOCC1)c1ccccc1	8	-1	2	3	13	6	/
Cn1nc(C(=O)Nc2nc(-c3ccccn3)cs2)c2ccccc2c1=O	-4	-4	-6	11	-16	9	/
O=C(O)C1OC1(c1ccccc1Cl)c1ccccc1Cl (stereo not given)	2	-2	-7	-7	15	-1	/
CS(=O)(=O)Nc1ccccc1C(=O)OCC(=O)NCc1cccs1	51*	-6	-14	2	6	8	7
Cc1ccnc(NC(=O)CSc2cc(=O)n(C)c3ccccc23)c1	88*	-1	-26	70*	-264	-2	52*
CCN(CC)CCNC(=O)c1ccc(NC(=O)c2ccc(S(=O)(=O)N3CCCCCC3)cc2)cc1	20	1	-4	20	21	-6	/
COc1ccccc1CNc1nc(NCc2cccs2)nc2ccsc12	-1	9	-11	0	4	/	/
COc1ccc(S(=O)(=O)N2CCCCCC2)cc1NC(=O)CN1C(=O)CNC1=O	-19	-6	-1	29	5	9	/
CC1=CC(C)(C)Nc2ccc(Cc3ccc4c(c3)C(C)=CC(C)(C)N4)cc21	14	-12	11	16	35	12	/
COc1ccc(NC(=O)CCC(=O)Nc2nnc(C3CCCCC3)s2)c(OC)c1	15	-9	-11	-13	7	-1	/
CCOC(=O)c1ccc(-n2[nH]c(-c3ccccc3)cc2=O)cc1	64*	-16	-48	-22	-19	-3	76*
O=C(Nc1ccc2ccccc2c1)c1ccccc1O	52*	3	-18	-74	-49	-5	79*
Cc1c2ccccc2nc2c(F)c(NCCO)c(F)c(F)c12	-2	3	-7	-108	-35	-25	/
CC(NC(=O)c1ccc(C(=O)c2ccccc2)cc1)c1ccc(S(N)(=O)=O)cc1 (stereo not given)	14	-2	-1	37	4	11	/
COc1ccc(CNC(=O)[C@@H]2CC=C[C@@H]3CCN(Cc4ccc(Cl)c(Cl)c4)C(=O)[C@@H]32)cc1	-27	3	-2	30	4	-2	/
CCC/C=C/c1ccc(CN2C(C(C)C)C(=O)N(Cc3cn(Cc4ccco4)nn3)CCS2(=O)=O)cc1 (stereo not given)	52*	-3	8	21	-35	/	45*

Screens: PubChem BioAssay, several laboratories
